About 1,500 (3.8%) of roughly 39,000 compounds were called active. Many of the other results were omitted from the sample, so actives are more common in it than they were.
These compounds were tested on HSkMC (human skeletal muscle cells) (assay: cytotoxicity call (relative viability < 0.9)). Details: 10 µM.

Compound	cytotoxicity call
C[C@@H]1CN([C@H](C)CO)C(=O)c2cc(NC(=O)Nc3ccc(C(F)(F)F)cc3)ccc2O[C@@H]1CN(C)S(=O)(=O)c1ccc(F)cc1	active
C[C@@H]1CCCCO[C@H](CN(C)C(=O)c2ccccc2)[C@@H](C)CN([C@@H](C)CO)C(=O)c2cc(NC(=O)NC3CCCCC3)ccc2O1	inactive
CCN1CCN(c2ccc(Nc3cc(N(C)C(=O)Nc4c(Cl)c(OC)cc(OC)c4Cl)ncn3)cc2)CC1	active
O=C(/C=C/c1cc2c(cc1Br)OCCO2)c1c(-c2ccccc2)c2cc(Cl)ccc2[nH]c1=O	active
C[C@@H]1CCCCO[C@@H](CN(C)C(=O)Cc2ccccc2)[C@@H](C)CN([C@H](C)CO)C(=O)c2cc(NC(=O)c3ccccc3)ccc2O1	inactive
C[C@H]1CN([C@@H](C)CO)C(=O)c2cccc(NC(=O)Nc3ccc(C(F)(F)F)cc3)c2O[C@@H]1CN(C)C(=O)NC1CCCCC1	active
CC=Cc1ccc2n(c1=O)C[C@H]1[C@H](CO)[C@@H](C(=O)NC3CCC3)[C@@H]2N1S(=O)(=O)c1cn(C)cn1	inactive
C[C@@H]1CN([C@@H](C)CO)S(=O)(=O)c2ccc(-c3cncnc3)cc2O[C@H]1CN(C)C(=O)Cc1cccnc1	inactive
Cc1ccc(S(=O)(=O)N[C@H]2CC[C@@H](CC(=O)N3CCC(Cc4ccccc4)CC3)O[C@H]2CO)cc1	inactive
C[C@H](CO)N1C[C@H](C)[C@H](CN(C)C(=O)Nc2ccc(C(F)(F)F)cc2)Oc2c(NC(=O)Nc3ccc4c(c3)OCO4)cccc2C1=O	inactive
C[C@H](CO)N1C[C@H](C)[C@H](CN(C)Cc2ccc(Cl)c(Cl)c2)Oc2ccc(NS(=O)(=O)c3ccccc3)cc2CC1=O	inactive
COc1ccc(NC(=O)Nc2ccc3c(c2)C(=O)N([C@H](C)CO)C[C@H](C)[C@@H](CN(C)C(=O)Nc2cccc4ccccc24)O3)cc1	inactive
COc1ccc(CN(C)C[C@@H]2Oc3ccc(NC(=O)Nc4cccc5ccccc45)cc3CC(=O)N([C@@H](C)CO)C[C@@H]2C)cc1	active
COc1ccc(CN(C)C[C@@H]2Oc3c(NC(=O)c4ccc(-c5nccs5)cc4)cccc3C(=O)N([C@H](C)CO)C[C@H]2C)cc1	active
C=CCC[C@@H](Cc1ccc(F)cc1)C(=O)O[C@H](CNC(=O)[C@@H](CC=C)CC(=O)N[C@H](CO)Cc1ccccc1)c1ccccc1	inactive
C[C@@H]1CN([C@@H](C)CO)C(=O)c2cc(NC(=O)Nc3cccc4ccccc34)ccc2O[C@@H](C)CCCCO[C@H]1CN(C)C	inactive
Cc1noc(C)c1S(=O)(=O)N(C)C[C@@H]1Oc2ccc(NS(=O)(=O)c3cccs3)cc2CC(=O)N([C@H](C)CO)C[C@H]1C	inactive
C[C@@H]1CN([C@H](C)CO)C(=O)c2cc(NC(=O)Nc3ccccc3)ccc2O[C@H]1CN(C)S(=O)(=O)c1cn(C)cn1	inactive
C[C@@H]1CN([C@@H](C)CO)C(=O)c2cc(NC(=O)c3ccccc3)ccc2O[C@@H](C)CCCCO[C@H]1CN(C)CC1CCCCC1	inactive
C[C@@H]1CN([C@H](C)CO)C(=O)Cc2cc(NC(=O)Nc3ccc(C(F)(F)F)cc3)ccc2O[C@H]1CN(C)C(=O)NC1CCCCC1	inactive
C[C@H](CO)N1C[C@H](C)[C@H](CN(C)Cc2ccc(C(=O)O)cc2)Oc2ccc(NC(=O)c3ccncc3)cc2C1=O	inactive

Compound	cytotoxicity call
C[C@@H]1CN([C@@H](C)CO)C(=O)c2cc(NC(=O)C3CCCCC3)ccc2O[C@@H](C)CCCCO[C@H]1CN(C)Cc1ccc2c(c1)OCO2	inactive
Cc1ccc2oc(=O)cc(Cl)c2c1	inactive
C[C@H](N)C(=O)N1CCc2ccccc2C1	inactive
C[C@@H]1CCCCO[C@@H](CN(C)C)[C@@H](C)CN([C@H](C)CO)C(=O)c2cc(NC(=O)Nc3ccc(C(F)(F)F)cc3)ccc2O1	inactive
COc1ccc(S(=O)(=O)Nc2ccc3c(c2)CC(=O)N([C@H](C)CO)C[C@@H](C)[C@H](CN(C)Cc2ccc(Cl)c(Cl)c2)O3)cc1	inactive
C=CCOC(=O)[C@@H]1[C@H]2C(=O)O[C@H](c3ccccc3)[C@H](c3ccccc3)N2[C@H](c2ccc(OCCOC(=O)[C@H]3C[C@H]4C(=O)N[C@@H](CCCCN(C)C)C(=O)N4[C@H]3c3cccc(OCCO)c3)cc2)[C@@]12C(=O)Nc1ccc(I)cc12	inactive
Cc1ccccc1S(=O)(=O)N(C)C[C@@H]1Oc2ccc(NC(=O)Nc3ccc(Cl)c(Cl)c3)cc2CC(=O)N([C@@H](C)CO)C[C@@H]1C	active
C[C@@H]1CN([C@@H](C)CO)C(=O)c2cc(NC(=O)Nc3ccc(C(F)(F)F)cc3)ccc2O[C@@H](C)CCCCO[C@H]1CN(C)Cc1ccccc1	active
C[C@@H]1CCCCO[C@@H](CN(C)C(=O)c2ccccc2)[C@@H](C)CN([C@@H](C)CO)C(=O)c2cc(NC(=O)Nc3ccccc3)ccc2O1	inactive
C[C@H]1[C@H]([Si](C)(C)F)[C@@H](CC(=O)N2Cc3ccccc3C[C@H]2CO)O[C@]12C(=O)N(c1ccccc1)c1ccccc12	inactive
C[C@@H]1CCCCO[C@H](CN(C)Cc2ccc(Cl)c(Cl)c2)[C@@H](C)CN([C@@H](C)CO)C(=O)c2cc(NC(=O)C3CCCCC3)ccc2O1	active
CCCC(=O)Nc1ccc2c(c1)C(=O)N(C)C[C@H](OC)[C@@H](C)CN(S(=O)(=O)c1cn(C)cn1)[C@@H](C)CO2	inactive
CN1CCN(C(=O)C[C@H]2C=C[C@H](NC(=O)Cc3ccccn3)[C@H](CO)O2)CC1	inactive
CC(C)CC#Cc1cnc2c(c1)C(=O)N([C@H](C)CO)C[C@H](C)[C@@H](CN(C)C(=O)CN1CCOCC1)O2	inactive
C[C@@H]1CN([C@@H](C)CO[Si](C)(C)C(C)(C)C)C(=O)c2cc(NC(=O)Nc3ccccc3)ccc2O[C@@H](C)CCCCO[C@H]1CN(C)S(=O)(=O)c1ccc(F)cc1	inactive
CN1N=C2CCN(C(=O)[C@@H](COCc3ccccc3)NC(=O)C(C)(C)N)C[C@@]2(Cc2ccccc2)C1=O	inactive
C[C@H](CO)N1C[C@H](C)[C@H](CN(C)C(=O)Nc2ccc(F)cc2)Oc2ccc(NC(=O)C3CC3)cc2CC1=O	inactive
COc1ccc(CN(C)C[C@H]2Oc3c(NS(C)(=O)=O)cccc3C(=O)N([C@H](C)CO)C[C@H]2C)cc1	inactive
O=C(NC1(c2ccccc2)CC1)c1c(CN2CCC(N3CCCCC3)CC2)c(-c2cccc(C(F)(F)F)c2)nc2cc(Br)ccc12	active
CC(C)[C@H]1CC[C@@H](C)C[C@@H]1NC(=O)c1cccc2ccccc12	inactive
C[C@@H]1CN([C@@H](C)CO)C(=O)c2cc(NC(=O)NC3CCCCC3)ccc2O[C@@H](C)CCCCO[C@H]1CN(C)C(=O)c1ccncc1	inactive

Compound	cytotoxicity call
CCCCCCCCCCCCC[N+](C)(C)Cc1ccccc1	inactive
COc1ccc(NC(=O)N(C)C[C@@H]2OCCCC[C@@H](C)Oc3ccc(NC(=O)Cc4ccccc4)cc3C(=O)N([C@H](C)CO)C[C@H]2C)cc1	inactive
CC(=O)[C@]1(N)Cc2c(O)c3c(c(O)c2[C@@H](O[C@H]2C[C@H](O)[C@H](O)CO2)C1)C(=O)c1ccccc1C3=O	active
COc1ccc(NC(=O)N(C)C[C@@H]2Oc3ccc(NC(=O)CCCN(C)C)cc3CC(=O)N([C@H](C)CO)C[C@H]2C)cc1	inactive
C[C@@H]1CN([C@H](C)CO)C(=O)c2cccc(NC(=O)Nc3ccc(F)cc3)c2O[C@@H]1CN(C)Cc1ccc(-c2ccccc2)cc1	inactive
CNC[C@H]1Oc2c(NS(=O)(=O)c3cn(C)cn3)cccc2C(=O)N([C@H](C)CO)C[C@@H]1C	inactive
C[C@H](CO)N1C[C@H](C)[C@@H](CN(C)Cc2ccc(C(F)(F)F)cc2)OCc2ccccc2-c2c(n(C)c3ccccc23)C1=O	inactive
COc1ccc(-c2cc(=O)c3c(O)cc(O[C@@H]4O[C@H](CO[C@H]5O[C@H](C)[C@@H](O)[C@H](O)[C@@H]5O)[C@@H](O)[C@H](O)[C@H]4O)cc3o2)cc1O	inactive
C[C@@H]1CCCCO[C@@H](CN(C)C(=O)Nc2ccc(F)cc2)[C@@H](C)CN([C@H](C)CO)C(=O)c2cc(NC(=O)CCCN(C)C)ccc2O1	inactive
C[C@@H]1CN([C@H](C)CO)C(=O)Cc2cc(NS(=O)(=O)c3ccc(Cl)cc3)ccc2O[C@H]1CN(C)Cc1ccc(Oc2ccccc2)cc1	active
COc1ccccc1CN(C)C[C@H]1OCc2ccccc2-c2c(n(C)c3ccccc23)C(=O)N([C@@H](C)CO)C[C@@H]1C	inactive
C[C@H](CO)N1C[C@H](C)[C@H](CN(C)Cc2ccccc2)OCCCC[C@H](C)Oc2ccc(NC(=O)CCC(F)(F)F)cc2C1=O	inactive
C[C@@H]1CN([C@H](C)CO)C(=O)CCCn2nncc2CO[C@@H]1CN(C)S(=O)(=O)c1ccc(-n2cccn2)cc1	inactive
C[C@H](CO)N1C[C@H](C)[C@H](CN(C)C(=O)Nc2cccc3ccccc23)OCc2cnnn2CCCC1=O	inactive
Cc1noc(C)c1NC(=O)Nc1ccc2c(c1)C(=O)N([C@@H](C)CO)C[C@@H](C)[C@H](CN(C)Cc1ccc(C(F)(F)F)cc1)O2	inactive
Cc1noc(C)c1NC(=O)Nc1ccc2c(c1)C(=O)N([C@@H](C)CO)C[C@H](C)[C@H](CN(C)C(=O)Nc1ccc(C(F)(F)F)cc1)O2	inactive
C=CC[C@@H](CC(=O)N(CCO)Cc1ccccc1)C(=O)N[C@H](COC(=O)[C@@H](CC=C)Cc1ccc(F)cc1)c1ccccc1	inactive
C[C@H](CO)N1C[C@H](C)[C@@H](CN(C)C(=O)NC2CCCCC2)Oc2c(NC(=O)Nc3cccc4ccccc34)cccc2C1=O	active
C[C@@H]1CCCCO[C@@H](CN(C)C(=O)CCC(F)(F)F)[C@H](C)CN([C@@H](C)CO)C(=O)c2cc(NS(=O)(=O)c3cccs3)ccc2O1	inactive
C[C@H]1CN([C@@H](C)CO)C(=O)Cc2cc(NS(=O)(=O)c3ccc(Cl)cc3)ccc2O[C@H]1CN(C)Cc1ccc(Cl)c(Cl)c1	active
C[C@H]1CN([C@@H](C)CO)C(=O)Cc2cc(NC(=O)Nc3ccc(C(F)(F)F)cc3)ccc2O[C@@H]1CN(C)Cc1ccc(C(=O)O)cc1	inactive

Reference: the antibiotic and cytotoxicity screens of Wong et al. (2023)
